Data from ChEMBL document CHEMBL1961873, “Compounds: GSK PKIS; Assays: Nanosyn kinase panel” (2012).

Columns and labels:
[1] = target: T1, Inhibitor of nuclear factor kappa-B kinase subunit epsilon (Homo sapiens) (UniProt Q14164); conditions: at 1 µM;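 note: reported values are averaged percent inhibition figures against human IKKε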
T1 sequence (whole entry): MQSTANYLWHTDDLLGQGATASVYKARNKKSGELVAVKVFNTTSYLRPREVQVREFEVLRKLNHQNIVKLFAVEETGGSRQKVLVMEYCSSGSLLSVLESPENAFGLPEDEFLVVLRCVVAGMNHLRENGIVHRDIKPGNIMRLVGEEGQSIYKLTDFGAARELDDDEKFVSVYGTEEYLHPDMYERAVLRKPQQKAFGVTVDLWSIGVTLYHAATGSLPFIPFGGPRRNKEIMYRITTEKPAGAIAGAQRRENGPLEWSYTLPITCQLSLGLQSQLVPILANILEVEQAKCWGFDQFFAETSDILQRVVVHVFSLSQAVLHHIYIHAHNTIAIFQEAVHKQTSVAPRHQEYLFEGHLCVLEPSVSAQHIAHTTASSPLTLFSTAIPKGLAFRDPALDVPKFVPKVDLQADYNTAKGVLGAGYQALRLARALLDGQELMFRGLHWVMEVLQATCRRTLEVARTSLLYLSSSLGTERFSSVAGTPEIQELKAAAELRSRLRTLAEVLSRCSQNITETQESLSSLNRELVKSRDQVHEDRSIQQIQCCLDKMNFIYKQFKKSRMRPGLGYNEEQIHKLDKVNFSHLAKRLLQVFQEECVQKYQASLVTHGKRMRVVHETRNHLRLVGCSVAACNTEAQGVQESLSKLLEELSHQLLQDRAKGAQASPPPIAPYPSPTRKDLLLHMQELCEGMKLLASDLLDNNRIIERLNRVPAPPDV

[2] = target: T2, Serine/threonine-protein kinase Nek1 (Homo sapiens) (UniProt Q96PY6); conditions: at 0.1 µM
T2 sequence (whole entry): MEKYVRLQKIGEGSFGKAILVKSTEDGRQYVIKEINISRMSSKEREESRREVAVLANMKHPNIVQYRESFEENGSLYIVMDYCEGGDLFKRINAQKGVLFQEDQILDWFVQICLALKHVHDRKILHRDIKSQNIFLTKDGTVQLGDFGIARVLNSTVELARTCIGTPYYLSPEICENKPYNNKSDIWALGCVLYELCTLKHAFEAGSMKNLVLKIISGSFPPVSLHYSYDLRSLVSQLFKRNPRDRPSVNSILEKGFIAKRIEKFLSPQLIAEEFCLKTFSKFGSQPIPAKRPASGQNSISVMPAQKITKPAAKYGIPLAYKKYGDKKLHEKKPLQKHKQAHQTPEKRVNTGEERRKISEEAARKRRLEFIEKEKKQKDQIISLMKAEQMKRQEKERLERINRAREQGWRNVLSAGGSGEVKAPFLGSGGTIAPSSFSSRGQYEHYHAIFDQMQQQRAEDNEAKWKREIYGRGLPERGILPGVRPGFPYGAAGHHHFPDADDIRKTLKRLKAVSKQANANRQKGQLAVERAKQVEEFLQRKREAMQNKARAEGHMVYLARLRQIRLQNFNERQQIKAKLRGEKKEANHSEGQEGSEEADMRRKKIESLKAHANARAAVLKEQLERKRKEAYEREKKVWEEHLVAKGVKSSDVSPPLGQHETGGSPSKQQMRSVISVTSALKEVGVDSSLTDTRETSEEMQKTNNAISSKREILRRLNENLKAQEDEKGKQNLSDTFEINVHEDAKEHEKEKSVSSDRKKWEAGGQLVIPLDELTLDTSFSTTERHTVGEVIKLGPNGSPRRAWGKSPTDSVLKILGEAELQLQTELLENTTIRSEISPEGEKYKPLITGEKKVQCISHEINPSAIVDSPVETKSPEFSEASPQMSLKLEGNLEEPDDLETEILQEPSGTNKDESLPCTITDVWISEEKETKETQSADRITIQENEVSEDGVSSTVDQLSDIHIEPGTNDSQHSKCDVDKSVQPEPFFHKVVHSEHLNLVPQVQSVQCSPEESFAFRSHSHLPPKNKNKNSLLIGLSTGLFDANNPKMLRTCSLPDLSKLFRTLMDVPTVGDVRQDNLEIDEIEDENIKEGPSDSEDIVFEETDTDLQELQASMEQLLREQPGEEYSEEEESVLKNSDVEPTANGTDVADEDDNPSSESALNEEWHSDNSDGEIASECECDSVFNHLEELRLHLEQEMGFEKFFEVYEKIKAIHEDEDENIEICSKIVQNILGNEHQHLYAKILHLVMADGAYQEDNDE

[3] = target: T2, Serine/threonine-protein kinase Nek1 (Homo sapiens); conditions: at 1 µM
[4] = target: T3, Serine/threonine-protein kinase Nek2 (Homo sapiens) (UniProt P51955); conditions: at 0.1 µM
T3 sequence (whole entry): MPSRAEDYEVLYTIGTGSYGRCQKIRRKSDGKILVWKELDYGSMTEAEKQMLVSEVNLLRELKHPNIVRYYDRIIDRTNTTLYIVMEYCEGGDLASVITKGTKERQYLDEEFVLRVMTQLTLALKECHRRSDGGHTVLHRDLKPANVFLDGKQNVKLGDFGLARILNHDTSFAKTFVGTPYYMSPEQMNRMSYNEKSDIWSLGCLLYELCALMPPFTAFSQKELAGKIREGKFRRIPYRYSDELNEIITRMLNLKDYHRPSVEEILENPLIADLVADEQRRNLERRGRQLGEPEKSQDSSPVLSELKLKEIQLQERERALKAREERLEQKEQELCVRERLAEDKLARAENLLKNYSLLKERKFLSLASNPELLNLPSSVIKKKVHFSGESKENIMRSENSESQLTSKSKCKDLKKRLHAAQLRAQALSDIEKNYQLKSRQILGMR

[5] = target: T3, Serine/threonine-protein kinase Nek2 (Homo sapiens); conditions: at 1 µM
[6] = target: Serine/threonine-protein kinase Nek6 (Homo sapiens) (UniProt Q9HC98); conditions: at 0.1 µM
[7] = target: Serine/threonine-protein kinase Nek6 (Homo sapiens) (UniProt Q9HC98); conditions: at 1 µM
[8] = target: Serine/threonine-protein kinase Nek7 (Homo sapiens) (UniProt Q8TDX7); conditions: at 0.1 µM
[9] = target: Serine/threonine-protein kinase Nek7 (Homo sapiens) (UniProt Q8TDX7); conditions: at 1 µM
[10] = target: T4, Serine/threonine-protein kinase Nek9 (Homo sapiens) (UniProt Q8TD19); conditions: at 0.1 µM
T4 sequence (whole entry): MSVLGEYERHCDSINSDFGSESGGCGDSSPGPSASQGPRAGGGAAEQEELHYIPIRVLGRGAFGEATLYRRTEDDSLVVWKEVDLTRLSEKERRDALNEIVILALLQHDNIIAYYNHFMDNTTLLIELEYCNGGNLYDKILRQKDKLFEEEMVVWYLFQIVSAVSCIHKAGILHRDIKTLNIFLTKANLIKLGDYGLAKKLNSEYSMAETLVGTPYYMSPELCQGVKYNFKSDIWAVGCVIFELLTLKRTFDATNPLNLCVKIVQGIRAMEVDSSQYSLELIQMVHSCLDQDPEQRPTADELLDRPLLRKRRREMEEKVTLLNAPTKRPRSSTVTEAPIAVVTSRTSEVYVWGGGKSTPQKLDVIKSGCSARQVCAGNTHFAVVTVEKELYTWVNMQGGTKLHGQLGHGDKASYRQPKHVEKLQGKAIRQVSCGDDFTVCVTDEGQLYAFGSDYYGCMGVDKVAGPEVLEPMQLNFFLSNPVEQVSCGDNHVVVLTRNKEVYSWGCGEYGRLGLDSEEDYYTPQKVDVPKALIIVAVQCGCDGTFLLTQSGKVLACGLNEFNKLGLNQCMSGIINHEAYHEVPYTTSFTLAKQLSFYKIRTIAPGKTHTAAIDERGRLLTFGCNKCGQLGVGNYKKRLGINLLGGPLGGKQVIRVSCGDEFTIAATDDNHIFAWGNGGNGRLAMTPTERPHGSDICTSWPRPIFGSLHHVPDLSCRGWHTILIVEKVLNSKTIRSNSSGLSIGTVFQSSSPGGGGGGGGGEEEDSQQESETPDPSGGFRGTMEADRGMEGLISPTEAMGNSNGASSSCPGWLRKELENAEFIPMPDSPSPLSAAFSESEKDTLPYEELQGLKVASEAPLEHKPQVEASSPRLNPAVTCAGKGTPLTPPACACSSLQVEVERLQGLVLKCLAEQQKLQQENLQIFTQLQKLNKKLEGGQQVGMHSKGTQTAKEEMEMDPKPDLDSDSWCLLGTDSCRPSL

[11] = target: T4, Serine/threonine-protein kinase Nek9 (Homo sapiens); conditions: at 1 µM
[12] = target: Serine/threonine-protein kinase PLK1 (Homo sapiens) (UniProt P53350); conditions: at 0.1 µM
[13] = target: Serine/threonine-protein kinase PLK1 (Homo sapiens) (UniProt P53350); conditions: at 1 µM
[14] = target: T5, Dual specificity protein kinase TTK (Homo sapiens) (UniProt P33981); conditions: at 0.1 µM
T5 sequence (whole entry): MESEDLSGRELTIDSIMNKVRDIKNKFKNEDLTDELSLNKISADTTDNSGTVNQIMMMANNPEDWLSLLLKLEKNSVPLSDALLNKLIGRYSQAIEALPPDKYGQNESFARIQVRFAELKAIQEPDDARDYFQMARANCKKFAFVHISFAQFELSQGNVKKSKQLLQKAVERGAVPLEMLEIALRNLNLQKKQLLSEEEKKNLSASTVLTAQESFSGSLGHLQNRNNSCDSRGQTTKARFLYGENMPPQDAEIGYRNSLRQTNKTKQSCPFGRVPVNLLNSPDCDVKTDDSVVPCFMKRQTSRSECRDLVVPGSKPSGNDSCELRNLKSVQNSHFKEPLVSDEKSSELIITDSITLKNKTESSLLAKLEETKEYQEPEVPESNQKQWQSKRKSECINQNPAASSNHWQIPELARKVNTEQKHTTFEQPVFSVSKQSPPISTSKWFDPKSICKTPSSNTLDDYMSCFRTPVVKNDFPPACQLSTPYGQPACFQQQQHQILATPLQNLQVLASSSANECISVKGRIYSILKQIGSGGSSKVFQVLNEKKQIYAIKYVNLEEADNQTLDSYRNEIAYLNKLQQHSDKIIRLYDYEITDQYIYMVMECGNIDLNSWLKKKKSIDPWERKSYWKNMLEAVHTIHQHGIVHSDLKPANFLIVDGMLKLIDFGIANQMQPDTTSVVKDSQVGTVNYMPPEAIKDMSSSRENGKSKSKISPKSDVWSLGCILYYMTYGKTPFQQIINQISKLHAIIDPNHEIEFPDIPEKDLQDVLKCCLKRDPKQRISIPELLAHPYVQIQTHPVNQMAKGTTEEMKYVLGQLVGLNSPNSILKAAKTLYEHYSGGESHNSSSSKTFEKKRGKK

[15] = system: T6, Receptor-type tyrosine-protein kinase FLT3 (Homo sapiens), P36888 [D835Y]; conditions: at 1 µM
T6 sequence (whole entry): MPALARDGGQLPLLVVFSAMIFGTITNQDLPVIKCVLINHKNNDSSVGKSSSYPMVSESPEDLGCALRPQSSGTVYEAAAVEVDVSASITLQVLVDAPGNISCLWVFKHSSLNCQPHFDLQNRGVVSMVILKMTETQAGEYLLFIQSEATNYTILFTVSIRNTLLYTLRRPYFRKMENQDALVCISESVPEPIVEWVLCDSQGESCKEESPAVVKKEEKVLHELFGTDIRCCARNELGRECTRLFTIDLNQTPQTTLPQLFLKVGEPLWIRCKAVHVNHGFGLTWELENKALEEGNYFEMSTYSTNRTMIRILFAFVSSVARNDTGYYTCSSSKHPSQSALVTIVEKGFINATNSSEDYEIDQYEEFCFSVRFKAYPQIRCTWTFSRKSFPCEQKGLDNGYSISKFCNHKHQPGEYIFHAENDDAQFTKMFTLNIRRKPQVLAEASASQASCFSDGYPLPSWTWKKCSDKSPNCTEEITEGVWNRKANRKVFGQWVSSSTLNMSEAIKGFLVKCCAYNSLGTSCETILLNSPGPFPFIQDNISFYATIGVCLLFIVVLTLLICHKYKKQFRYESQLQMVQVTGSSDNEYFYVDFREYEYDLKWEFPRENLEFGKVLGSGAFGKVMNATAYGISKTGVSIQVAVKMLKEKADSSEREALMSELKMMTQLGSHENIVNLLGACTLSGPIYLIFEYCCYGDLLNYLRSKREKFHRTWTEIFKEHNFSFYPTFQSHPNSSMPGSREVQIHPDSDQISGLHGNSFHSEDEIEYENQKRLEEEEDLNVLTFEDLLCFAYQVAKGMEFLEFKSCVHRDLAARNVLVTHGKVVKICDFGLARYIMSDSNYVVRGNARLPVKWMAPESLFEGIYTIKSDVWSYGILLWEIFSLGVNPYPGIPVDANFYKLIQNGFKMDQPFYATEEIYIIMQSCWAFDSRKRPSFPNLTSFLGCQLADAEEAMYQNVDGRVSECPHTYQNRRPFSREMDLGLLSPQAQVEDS

[16] = target: Vascular endothelial growth factor receptor 3 (Homo sapiens) (UniProt P35916); conditions: at 0.1 µM
[17] = target: Vascular endothelial growth factor receptor 3 (Homo sapiens) (UniProt P35916); conditions: at 1 µM
[18] = target: Macrophage colony-stimulating factor 1 receptor (Homo sapiens) (UniProt P07333); conditions: at 0.1 µM
[19] = target: Macrophage colony-stimulating factor 1 receptor (Homo sapiens) (UniProt P07333); conditions: at 1 µM
[20] = target: Tyrosine-protein kinase Fyn (Homo sapiens) (UniProt P06241); conditions: at 0.1 µM
Tyrosine-protein kinase Fyn (Homo sapiens), sequence (P06241 2-537 limits assumed): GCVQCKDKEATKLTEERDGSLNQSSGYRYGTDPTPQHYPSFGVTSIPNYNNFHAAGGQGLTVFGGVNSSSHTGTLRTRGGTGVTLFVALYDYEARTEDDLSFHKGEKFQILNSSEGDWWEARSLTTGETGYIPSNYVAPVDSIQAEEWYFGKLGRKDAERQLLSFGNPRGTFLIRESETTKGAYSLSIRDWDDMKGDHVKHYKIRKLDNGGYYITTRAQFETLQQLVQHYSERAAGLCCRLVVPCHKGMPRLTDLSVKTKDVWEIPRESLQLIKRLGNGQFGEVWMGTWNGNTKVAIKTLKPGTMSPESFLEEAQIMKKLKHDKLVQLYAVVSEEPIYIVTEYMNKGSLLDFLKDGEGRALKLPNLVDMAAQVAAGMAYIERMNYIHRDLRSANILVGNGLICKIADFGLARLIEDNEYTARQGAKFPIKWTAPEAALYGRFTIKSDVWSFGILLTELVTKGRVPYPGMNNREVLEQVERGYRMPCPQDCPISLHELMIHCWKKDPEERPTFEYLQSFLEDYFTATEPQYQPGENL

Serine/threonine-protein kinase Nek6 (Homo sapiens), sequence (Q9HC98 whole entry): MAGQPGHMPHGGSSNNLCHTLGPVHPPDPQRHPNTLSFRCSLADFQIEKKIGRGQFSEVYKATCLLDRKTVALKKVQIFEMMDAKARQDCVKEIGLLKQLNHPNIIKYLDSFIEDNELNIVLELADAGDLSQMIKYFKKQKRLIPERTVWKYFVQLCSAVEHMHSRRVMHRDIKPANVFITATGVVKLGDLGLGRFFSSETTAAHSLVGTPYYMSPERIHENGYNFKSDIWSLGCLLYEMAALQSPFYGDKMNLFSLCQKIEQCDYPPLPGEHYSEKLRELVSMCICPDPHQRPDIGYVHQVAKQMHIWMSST
Vascular endothelial growth factor receptor 3 (Homo sapiens), sequence (P35916 whole entry): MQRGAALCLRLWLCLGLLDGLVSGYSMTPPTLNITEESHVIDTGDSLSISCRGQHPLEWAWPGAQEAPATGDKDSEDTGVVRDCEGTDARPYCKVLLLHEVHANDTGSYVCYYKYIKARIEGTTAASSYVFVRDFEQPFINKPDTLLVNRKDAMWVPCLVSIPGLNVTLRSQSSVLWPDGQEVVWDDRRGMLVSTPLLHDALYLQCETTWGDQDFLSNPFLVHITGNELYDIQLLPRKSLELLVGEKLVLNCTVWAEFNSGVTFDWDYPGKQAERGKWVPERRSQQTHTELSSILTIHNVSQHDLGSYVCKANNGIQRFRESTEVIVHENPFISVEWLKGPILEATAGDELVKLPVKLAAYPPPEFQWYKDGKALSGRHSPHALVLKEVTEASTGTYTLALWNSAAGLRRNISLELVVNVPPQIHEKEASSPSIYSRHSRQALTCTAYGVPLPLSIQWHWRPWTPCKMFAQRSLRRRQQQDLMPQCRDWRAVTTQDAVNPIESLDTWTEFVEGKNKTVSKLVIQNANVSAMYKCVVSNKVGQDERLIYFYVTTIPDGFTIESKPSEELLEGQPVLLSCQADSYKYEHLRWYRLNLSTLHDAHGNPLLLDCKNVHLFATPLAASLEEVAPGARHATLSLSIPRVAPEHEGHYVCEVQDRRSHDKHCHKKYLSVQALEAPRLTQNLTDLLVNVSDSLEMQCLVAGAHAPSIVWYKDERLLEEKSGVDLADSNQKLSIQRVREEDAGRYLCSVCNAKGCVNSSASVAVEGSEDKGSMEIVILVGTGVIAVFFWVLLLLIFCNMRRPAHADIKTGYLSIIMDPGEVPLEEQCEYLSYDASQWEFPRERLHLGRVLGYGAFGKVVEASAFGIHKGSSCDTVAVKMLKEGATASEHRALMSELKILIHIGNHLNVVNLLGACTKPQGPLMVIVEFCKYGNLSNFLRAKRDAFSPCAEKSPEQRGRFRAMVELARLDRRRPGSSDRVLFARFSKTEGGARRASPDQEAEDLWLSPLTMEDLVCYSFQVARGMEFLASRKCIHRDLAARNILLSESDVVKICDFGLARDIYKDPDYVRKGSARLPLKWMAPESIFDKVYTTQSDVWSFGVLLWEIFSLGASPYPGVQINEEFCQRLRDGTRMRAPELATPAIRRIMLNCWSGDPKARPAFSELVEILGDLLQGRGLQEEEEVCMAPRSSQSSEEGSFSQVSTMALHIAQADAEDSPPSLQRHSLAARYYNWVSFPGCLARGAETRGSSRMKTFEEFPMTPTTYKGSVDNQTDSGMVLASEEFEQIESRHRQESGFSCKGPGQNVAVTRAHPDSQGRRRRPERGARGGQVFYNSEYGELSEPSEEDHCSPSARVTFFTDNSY
Serine/threonine-protein kinase PLK1 (Homo sapiens), sequence (P53350 whole entry): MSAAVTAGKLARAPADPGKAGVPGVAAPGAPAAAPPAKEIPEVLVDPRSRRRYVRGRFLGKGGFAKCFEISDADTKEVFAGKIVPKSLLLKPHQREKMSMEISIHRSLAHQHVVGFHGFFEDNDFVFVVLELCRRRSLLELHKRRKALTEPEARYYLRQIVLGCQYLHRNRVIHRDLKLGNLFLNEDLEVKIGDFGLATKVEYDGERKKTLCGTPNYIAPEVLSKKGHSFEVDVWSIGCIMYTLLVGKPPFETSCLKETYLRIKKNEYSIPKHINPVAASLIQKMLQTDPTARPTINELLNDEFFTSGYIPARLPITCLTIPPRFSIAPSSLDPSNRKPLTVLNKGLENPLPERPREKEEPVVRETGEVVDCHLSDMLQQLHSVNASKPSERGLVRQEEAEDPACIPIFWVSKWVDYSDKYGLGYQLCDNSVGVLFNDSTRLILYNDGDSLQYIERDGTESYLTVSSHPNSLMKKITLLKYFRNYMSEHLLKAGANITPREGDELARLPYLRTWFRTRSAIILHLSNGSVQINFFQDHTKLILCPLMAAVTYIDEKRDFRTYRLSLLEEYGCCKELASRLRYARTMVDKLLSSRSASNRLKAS
Macrophage colony-stimulating factor 1 receptor (Homo sapiens), sequence (P07333 whole entry): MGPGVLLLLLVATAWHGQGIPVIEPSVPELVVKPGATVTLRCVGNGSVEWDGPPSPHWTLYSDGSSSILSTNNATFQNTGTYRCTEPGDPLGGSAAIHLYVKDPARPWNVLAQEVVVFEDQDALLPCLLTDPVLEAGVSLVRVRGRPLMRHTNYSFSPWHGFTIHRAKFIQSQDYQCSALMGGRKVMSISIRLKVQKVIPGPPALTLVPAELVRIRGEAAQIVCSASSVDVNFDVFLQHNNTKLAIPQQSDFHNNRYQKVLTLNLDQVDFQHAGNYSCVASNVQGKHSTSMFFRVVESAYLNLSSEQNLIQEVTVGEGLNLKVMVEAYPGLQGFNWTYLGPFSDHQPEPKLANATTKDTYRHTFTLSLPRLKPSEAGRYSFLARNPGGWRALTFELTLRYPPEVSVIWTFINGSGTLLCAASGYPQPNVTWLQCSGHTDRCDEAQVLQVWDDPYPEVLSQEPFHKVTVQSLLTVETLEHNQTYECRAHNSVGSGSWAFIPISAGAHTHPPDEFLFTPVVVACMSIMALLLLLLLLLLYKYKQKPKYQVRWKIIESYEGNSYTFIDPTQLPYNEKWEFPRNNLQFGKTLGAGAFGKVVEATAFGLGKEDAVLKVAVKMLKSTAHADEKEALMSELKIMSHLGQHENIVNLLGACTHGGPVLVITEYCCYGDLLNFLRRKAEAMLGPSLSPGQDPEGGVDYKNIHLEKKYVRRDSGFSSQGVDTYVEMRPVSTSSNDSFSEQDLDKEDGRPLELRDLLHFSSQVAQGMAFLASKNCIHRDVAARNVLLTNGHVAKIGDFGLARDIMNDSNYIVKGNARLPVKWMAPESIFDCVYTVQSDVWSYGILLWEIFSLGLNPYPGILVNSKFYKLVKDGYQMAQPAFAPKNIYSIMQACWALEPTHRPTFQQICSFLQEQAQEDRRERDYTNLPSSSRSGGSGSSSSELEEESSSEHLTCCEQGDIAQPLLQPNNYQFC
Serine/threonine-protein kinase Nek7 (Homo sapiens), sequence (Q8TDX7 whole entry, looked up): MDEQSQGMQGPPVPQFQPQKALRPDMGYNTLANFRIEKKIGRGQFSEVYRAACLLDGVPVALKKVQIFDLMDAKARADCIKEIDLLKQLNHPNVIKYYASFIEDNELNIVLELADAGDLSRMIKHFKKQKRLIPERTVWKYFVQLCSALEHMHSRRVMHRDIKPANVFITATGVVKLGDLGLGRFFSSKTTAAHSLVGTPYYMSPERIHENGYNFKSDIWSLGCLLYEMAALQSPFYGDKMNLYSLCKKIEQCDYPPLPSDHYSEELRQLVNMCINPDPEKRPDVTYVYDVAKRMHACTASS

SMILES | inhibition [1] [%] | inhibition [2] [%] | inhibition [3] [%] | inhibition [4] [%] | inhibition [5] [%] | inhibition [6] [%] | inhibition [7] [%] | inhibition [8] [%] | inhibition [9] [%] | inhibition [10] [%] | inhibition [11] [%] | inhibition [12] [%] | inhibition [13] [%] | inhibition [14] [%] | inhibition [15] [%] | inhibition [16] [%] | inhibition [17] [%] | inhibition [18] [%] | inhibition [19] [%] | inhibition [20] [%]
CNC(=O)c1cccc(C#Cc2cncnc2Nc2ccc(OCc3cccc(F)c3)c(Cl)c2)c1 | 1.01 | -0.52 | -1.06 | 0.09 | -0.96 | 1.08 | 1.68 | 0.01 | 0.48 | 0.64 | 4.28 | -0.42 | 0.52 | 3.66 | 0.94 | -2.07 | 3.4 | 1.48 | 7.16 | 1.46
c1cc(-c2cnn3nc(N4CCOCC4)ccc23)nc(NC2CC2)n1 | 5.49 | 3.14 | 6.78 | 4.47 | 4.05 | 0.95 | 0.56 | 3.89 | 4.77 | -1.68 | -2.57 | 2.55 | 2.08 | 18.4 | 37.5 | 5.93 | 29.9 | 6.94 | 33.7 | 0.47
Fc1cccc(COc2ccc(Nc3ncnc4sc(-c5ccco5)cc34)cc2Cl)c1 | 4.97 | 1.98 | 3.24 | 3.69 | 5.99 | 1.71 | 2.07 | 2.72 | 4.26 | 10.3 | 8.43 | 6.82 | 4.61 | 6.94 | 0.69 | 1.58 | 3.49 | 0.84 | 8.62 | 0.36
